The structures appear in SMILES notation. Inconclusive results are not listed. The source made the active and inactive calls. The call rests on the fitted dose curve; in most records, active means well fitted inhibition curve with a large enough effect; inconclusive means small, poorly fitted or top-dose-only effect; inactive means flat fitted curve, though single readings scatter.
Potency means the concentration at half of the fitted maximal effect.

This experiment is described as follows: qHTS for Inhibitors of Plasmodium falciparum (HB3) proliferation (AID 504318). Further: nearly all actives have a fitted effect of over 60% in size.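 On activity change, negative = inhibition: 0% = DMSO vehicle and -100% = artemisinin control.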 The conditions noted are these: P. falciparum HB3 in erythrocytes, SYBR Green DNA, 72 h; series mostly up to 7.21 µM; activity change, negative = inhibition: at the top concentration. From the text:
Plasmodium falciparum is a virulent malarial parasite that kills 1-2 million people worldwide each year. Malaria not only inflicts tremendous suffering and morbidity on the human population, but has dramatically influenced the course of civilization with profound sociological and economic implications (Shah, S. 2010). Transmitted by mosquitoes, the sporozoite form of the parasite enters the blood stream to infect hepatocytes, where they become merozoites that infect red blood cells (erythrocytes). Within erythrocytes, merozoites begin a […] cycle of growth and division, after which the parasite is released to infect new red blood cells. Gametocytes, which form within erythrocytes as well, circulate in the bloodstream and are ingested by the mosquito, thereby completing the life cycle (see CDC website). To profile malarial lines for differential chemical responses and to identify inhibitors of malarial growth, an assay that measures P. falciparum growth and replication within erythrocytes was employed. This assay uses a DNA binding fluorescent dye (SYBR Green) to detect parasite DNA following cell lysis. Because mature erythrocytes lack DNA, only Plasmodium-derived DNA is detected. The P. falciparum line cp250, derived from a malarial isolate from Cambodia, (Mu, J., et al. 2010) was added to the panel of lines, Dd2, HB3, 7G8 and GB4 in this study. Laboratory of Assay Development and Screening Technology [ADST] and NIH Chemical Genomics Center [NCGC] Boston University, Chemistry Department, Center for Chemical Methodology and Library Development [CMLD-BU] NIH National Institute of Allergy and Infectious Diseases [NIAID]
ADST Assay Protocol Summary: The 1536-well SYBR Green viability assay was based on the method of Bennett et al (2004) and described previously in 1536-well format (Yuan J., et al. 2009). For screening 3 ul culture medium was dispensed into 1536 well black clear bottom plates (Aurora Biotechnologies) using a Multidrop Combi (Thermo Fisher Scientific Inc.), 23 nL compounds in DMSO were added by a pin transfer (Cleveland, P.H. and Koutz, P.J, 2005) using a pin tool-based delivery system (Kalypsys), and 5 ul of erythrocytes infected with P. falciparum one of five lines (cp250, Dd2, HB3, 7G8 or GB4, 0.3% parasitemia, 2.5% hematocrit final concentration) were added. The plates were incubated at 37C in a humidified incubator in 5% CO2 for 72 h, and 2 ul lysis buffer (20 mM Tris HCl, 10 mM EDTA, 0.16% saponin, 1.6% triton X, 10X SYBR Green I (supplied as 10,000X final concentration by Invitrogen) was added to each well. The plates were mixed for 25 sec with gentle shaking and incubated overnight at room temperature in the dark. The following morning, fluorescence intensity at 485(14) nm excitation and 535(25) nm emission wavelengths was measured on an EnVision (Perkin Elmer) plate reader. Plate reads were normalized relative to the control inhibitor (0.29 uM artemisinin) and vehicle (DMSO) wells present on each plate and then corrected by an algorithm using vehicle-only control plates at the beginning and end of the compound plate stack. References Shah, S. (2010). The Fever: how malaria has ruled humankind for 500,000 years. New York, Sarah Crichton Books. CDC web site, http://www.cdc.gov/malaria/about/biology/index.html Mu, J., Myers, R.A., Jiang, H., Liu, S., Ricklefs, S., Waisberg, M., Chotivanich, K., Wilairatana, P., Krudsood, S., White, N.J., et Plasmodium falciparum genome-wide scans for positive selection, recombination hot spots and resistance to antimalarial drugs Nature Genetics 2010, 42, pp 268-271 Bennett TN, Paguio, M., Gligorijevic, B., Seudieu, C., Kosar, A. D., Davidson, E., and Roepe, P. D. Novel, rapid, and inexpensive cell-based quantification of antimalarial drug efficacy Antimicrobial Agents Chemother. 2004, 48(5): pp 1807-10 Yuan J, Johnson RL, Huang RL, Wichterman J, Jiang HY, Hayton K, Fidock DA, Wellems TE, Inglese J, Austin CP, Su XZ. […]
Turning to `CCOC(=O)CN1C(=O)N[C@@H](c2cccc(C(F)(F)F)c2)C(C(=O)OC)=C1C`, the “activity change, negative = inhibition” value was 2.34% (inactive).

`COc1cc2c(cc1OC)[C@@H]1O[C@](CCCCN3C(=O)c4ccccc4C3=O)(C2)Oc2cc(C)n(-c3ccccc3)c(=O)c21`: the Potency was 1200 nM (active). For the compound `COC(=O)CCCC1=CC2=CC(=O)C(C)(OC(=O)c3cccs3)C(=O)C2=CN1Cc1ccccc1` (stereo not given), the “activity change, negative = inhibition” value was -4.66% (inactive). For the compound `CCCCS(=O)(=O)N1CCc2nc(COc3ccccc3)c3c(c2C1)CO[C@@H](C)C3`, the “activity change, negative = inhibition” value was -7.2% (inactive). For `COc1cccc([C@@H]2Oc3ccc(Br)cc3C(=O)[C@@H]2OC(=O)Nc2cc(OC)c(OC)c(OC)c2)c1`, the “activity change, negative = inhibition” value was -3.12% (inactive). On the same count and under the same terms, the result for `CCN1C(=O)N(C)[C@@H](c2ccccc2)C(C(C)=O)=C1C` reads -9.55% (inactive). The same measure, in the same setting: the same measure for `COC(=O)CCCC1=CC2=CC(=O)C(C)(OC(=O)CCc3ccccc3)C(=O)C2=CO1` (stereo not given): -8.71% (inactive). Same read-out and setting: the result for `COC(=O)CC1c2ccccc2C=C(/C=C/c2ccc3c(c2)OCO3)N1C(=O)OC` (stereo not given) reads -8.69% (inactive).

For the compound `COc1ccc(-c2nc3c(c4c2C[C@H](c2ccccc2)OC4)CN(S(=O)(=O)c2c(C)noc2C)CC3)c(C)c1`, the Potency was 2130 nM (active).

Regarding `COC(=O)C1=C(C(=O)OC)[C@@H]2N(Cc3ccccc3)c3ccccc3[C@@]23C[C@@H](C(=O)OC)N(S(=O)(=O)c2ccc(C#N)cc2)C3=N1`, the Potency was 1690 nM (active). Take `CCOC(=O)N1C2=NC(C(=O)OC)=C(C(=O)OC)[C@@H]3N(C)c4ccc(OC)cc4[C@]23C[C@H]1C(=O)OC`: the “activity change, negative = inhibition” value was -4.52% (inactive). On the same count and under the same terms, the same measure for `CCCCC1=CC2=C(c3ccco3)C(=O)C(C)(OC(=O)c3ccc(OC)cc3)C(=O)C2=CN1CCOC` (stereo not given): -3.92% (inactive).

For `CCOC(=O)OC[C@H]1O[C@H](c2ccccc2)C=C[C@H]1OC(=O)OCC`, the “activity change, negative = inhibition” value was 8.24% (inactive). Take `COC(=O)C1=C(C)N(Cc2ccco2)C(=O)N[C@@H]1c1ccco1`: the “activity change, negative = inhibition” value was 0.0624% (inactive).

On to `COCC(=O)N1CCc2nc(COc3ccccc3)c3c(c2C1)CO[C@@H](C)C3`, for which the “activity change, negative = inhibition” value was 5.06% (inactive). Take `C=CCN1C=C2C(=O)C(C)(OC(=O)c3cccs3)C(=O)C=C2C=C1CCCC(=O)OC` (stereo not given): the “activity change, negative = inhibition” value is -2.71% (inactive). Take `COC(=O)C(C(=O)OC)[C@@H]1c2ccccc2[C@H]2C(=C[C@@H](C)[C@H]3C(=O)N(c4ccccc4)C(=O)[C@H]32)N1C(=O)OC`: the “activity change, negative = inhibition” value is -3.74% (inactive). On to `CCCCC1=CC2=CC(=O)C(C)(OC(=O)CC)C(=O)C2=CN1c1ccccc1` (stereo not given), for which the “activity change, negative = inhibition” value is -0.607% (inactive). Same read-out and setting: the same measure for `C#CCCOC(=O)N1C2=NC(C(=O)OC)=C(C(=O)OC)[C@@H]3N(CC#CC)c4ccccc4[C@]23C[C@H]1C(=O)OC`: 0.871% (inactive). Still for that read-out and setting: the result for `C=CCN1C=C2C(=O)C(C)(OC(=O)c3cnc4ccccc4n3)C(=O)C=C2C=C1/C=C/COC` (stereo not given) reads -1.37% (inactive); that for `COC(=O)CCC(=O)OC1(C)C(=O)C=C2C=C(C3CC3)N(C3CC3)C=C2C1=O` (stereo not given), -4.42% (inactive). On the same count and under the same terms, the result for `COC(=O)CCC(=O)OC1(C)C(=O)C2=CN(CCc3c[nH]c4ccccc34)C(c3ccc(OC)cc3)=CC2=C(Br)C1=O` (stereo not given) reads -6.84% (inactive). On to `COC(=O)C1=C(C(=O)OC)[C@@H]2N(Cc3ccccc3)c3ccccc3[C@@]23C[C@@H](C(=O)OC)N(S(=O)(=O)c2ccc([N+](=O)[O-])cc2)C3=N1`, for which the Potency is 1900 nM (active). In the case of `CCOC(=O)CN1C(=O)N[C@@H](c2cccc(C(F)(F)F)c2)[C@@H](C(=O)OC)[C@H]1C`, the “activity change, negative = inhibition” value was -10.3% (inactive). For `COC(=O)C1=C(C(=O)OC)[C@@H]2Nc3ccccc3[C@@]23C[C@@H](C(=O)OC)N(S(=O)(=O)c2cccs2)C3=N1`, the “activity change, negative = inhibition” value is -3.66% (inactive). As for `COC(=O)N1C2CC(=O)O[C@@H]3c4cc5c(cc4[C@]1(C)[C@@]3(Br)c1ccccc12)OCO5`, the Potency was 1900 nM (active). Same read-out and setting: the result for `COC(=O)C1=C(C(=O)OC)[C@@H]2Nc3ccccc3[C@@]23C[C@@H](C(=O)OC)N(C(=O)c2cc(C)oc2C)C3=N1` reads 1690 nM (active). With `COC(=O)C1=C(C(=O)OC)[C@@H]2N(Cc3ccccc3)c3ccccc3[C@@]23C[C@@H](C(=O)OC)N(C(=O)COCc2ccccc2)C3=N1`, the “activity change, negative = inhibition” value was -2.98% (inactive).

Turning to `COCCN1C=C2C(=O)C(C)(OC(=O)CCC(=O)OC)C(=O)C=C2C=C1C1CC1` (stereo not given), the “activity change, negative = inhibition” value is -8.16% (inactive).

For the compound `COC(=O)C1=C(C(=O)OC)[C@@H]2N(Cc3ccccc3)c3ccccc3[C@@]23CCC(=O)N(CC2CCCCC2)C3=N1`, the “activity change, negative = inhibition” value was 4.08% (inactive). The same measure, in the same setting: the same measure for `COC(=O)CCCC1=CC2=C(c3ccccc3)C(=O)C(C)(OC(=O)C3CCCC3)C(=O)C2=CN1CC(C)C` (stereo not given): -14.7% (inactive); for `COC(=O)C1=C(C(=O)OC)[C@@H]2N(C)c3ccc(OC)cc3[C@@]23C[C@@H](C(=O)OC)N(S(=O)(=O)c2ccc(OC)cc2)C3=N1`: -9.81% (inactive). Same read-out and setting: the same measure for `C[C@H]1Cc2c(COc3ccccc3)nc3c(c2CO1)CN(S(=O)(=O)c1ccc(Cl)c2nonc12)CC3`: -4.98% (inactive).

In the case of `COC(=O)CCCC1=CC2=C(c3ccccc3)C(=O)C(C)(OC(=O)C3CCCC3)C(=O)C2=CN1Cc1ccccc1` (stereo not given), the “activity change, negative = inhibition” value is -8.81% (inactive). On to `COc1ccc(-c2nc(-c3ccccc3)c(Nc3ccc4ccccc4c3)o2)cc1`, for which the Potency is 1690 nM (active). On to `COC(=O)CCC(=O)OC1(C)C(=O)C2=CN(c3ccc(OC)cc3)C(c3ccc(OC)cc3)=CC2=C(Br)C1=O` (stereo not given), for which the “activity change, negative = inhibition” value was -9.87% (inactive). On the same count and under the same terms, the result for `CCN1C(=O)N[C@@H](c2cccc(F)c2)C(C(C)=O)=C1C` reads 3.06% (inactive); that for `CCN(CC)CCCN1C=C2C(=O)C(C)(OC(=O)c3cccs3)C(=O)C=C2C=C1CCCC(=O)OC` (stereo not given), -14.1% (inactive); that for `COC(=O)N[C@@H](c1ccccc1)[C@]1(C(=O)OC)CCCC1=O`, 6.45% (inactive). In the case of `COC(=O)[C@@H]1[C@@H](C)N(Cc2ccccc2)C(=O)N[C@H]1c1cccc(C(F)(F)F)c1`, the “activity change, negative = inhibition” value is -3.8% (inactive).
